In the supplement of paper PMC4466140:

molecular target: AgAbp1; assay: SPOT peptide array binding signal intensity (averaged, normalized) (arbitrary units (background-subtracted, floor 0; scale differs between SH3 domains)); higher = stronger binding of the SH3 domain to the peptide
Summary of the method: (§1)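 Binding signal is given in arbitrary units that differ between domains and is the normalized, background-subtracted spot intensity averaged across replicates. Each GST-SH3 fusion from one of four yeast species was made in E. coli BL21(DE3), purified on glutathione Sepharose and incubated at 10 μg/ml overnight at 4°C on cellulose-bound synthetic 15-mer peptides in which cysteines were replaced by serines. Detection used anti-GST antibody, an HRP anti-mouse secondary and luminol, followed by imaging and Genespotter quantification.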

Binder | SPOT peptide array binding signal intensity
TPRLSLPRLPNKHHW | 88

molecular target: AgBbc1; assay: as above
Summary of the method: as §1

Binder | SPOT peptide array binding signal intensity
TPRLSLPRLPNKHHW | 1.5

molecular target: AgBem1-D1; assay: as above
Summary of the method: as §1

Binder | SPOT peptide array binding signal intensity
TPRLSLPRLPNKHHW | ≤ 0

molecular target: AgBzz1-D1; assay: as above
Summary of the method: as §1

Binder | SPOT peptide array binding signal intensity
TPRLSLPRLPNKHHW | 12.5

molecular target: AgBzz1-D2; assay: as above
Summary of the method: as §1

Binder | SPOT peptide array binding signal intensity
TPRLSLPRLPNKHHW | 23.5

molecular target: AgCyk3; assay: as above
Summary of the method: as §1

Binder | SPOT peptide array binding signal intensity
TPRLSLPRLPNKHHW | ≤ 0

molecular target: AgFus1; assay: as above
Summary of the method: as §1

Binder | SPOT peptide array binding signal intensity
TPRLSLPRLPNKHHW | 15.5

molecular target: AgHof1; assay: as above
Summary of the method: as §1

Binder | SPOT peptide array binding signal intensity
TPRLSLPRLPNKHHW | 685

molecular target: AgHse1; assay: as above
Summary of the method: as §1

Binder | SPOT peptide array binding signal intensity
TPRLSLPRLPNKHHW | 271

molecular target: AgLsb1; assay: as above
Summary of the method: as §1

Binder | SPOT peptide array binding signal intensity
TPRLSLPRLPNKHHW | 1

molecular target: AgLsb4; assay: as above
Summary of the method: as §1

Binder | SPOT peptide array binding signal intensity
TPRLSLPRLPNKHHW | 33.5

molecular target: AgMyo5; assay: as above
Summary of the method: as §1

Binder | SPOT peptide array binding signal intensity
TPRLSLPRLPNKHHW | ≤ 0

molecular target: AgNbp2; assay: as above
Summary of the method: as §1

Binder | SPOT peptide array binding signal intensity
TPRLSLPRLPNKHHW | 26

molecular target: AgRvs167; assay: as above
Summary of the method: as §1

Binder | SPOT peptide array binding signal intensity
TPRLSLPRLPNKHHW | 2.67

molecular target: AgSho1; assay: as above
Summary of the method: as §1

Binder | SPOT peptide array binding signal intensity
TPRLSLPRLPNKHHW | 274

molecular target: AgSla1-D1-D2; assay: as above
Summary of the method: as §1

Binder | SPOT peptide array binding signal intensity
TPRLSLPRLPNKHHW | 7

molecular target: AgSla1-D3; assay: as above
Summary of the method: as §1

Binder | SPOT peptide array binding signal intensity
TPRLSLPRLPNKHHW | ≤ 0

molecular target: CaAbp1-D1; assay: as above
Summary of the method: as §1

Binder | SPOT peptide array binding signal intensity
TPRLSLPRLPNKHHW | 314

molecular target: CaAbp1-D2; assay: as above
Summary of the method: as §1

Binder | SPOT peptide array binding signal intensity
TPRLSLPRLPNKHHW | 675

molecular target: CaBbc1; assay: as above
Summary of the method: as §1

Binder | SPOT peptide array binding signal intensity
TPRLSLPRLPNKHHW | 30.2

molecular target: CaBem1-D1; assay: as above
Summary of the method: as §1

Binder | SPOT peptide array binding signal intensity
TPRLSLPRLPNKHHW | ≤ 0

molecular target: CaBzz1-D1; assay: as above
Summary of the method: as §1

Binder | SPOT peptide array binding signal intensity
TPRLSLPRLPNKHHW | ≤ 0

molecular target: CaBzz1-D2; assay: as above
Summary of the method: as §1

Binder | SPOT peptide array binding signal intensity
TPRLSLPRLPNKHHW | 34.5

molecular target: CaCyk3; assay: as above
Summary of the method: as §1

Binder | SPOT peptide array binding signal intensity
TPRLSLPRLPNKHHW | ≤ 0

molecular target: CaFus1; assay: as above
Summary of the method: as §1

Binder | SPOT peptide array binding signal intensity
TPRLSLPRLPNKHHW | 50.5

molecular target: CaHof1; assay: as above
Summary of the method: as §1

Binder | SPOT peptide array binding signal intensity
TPRLSLPRLPNKHHW | 1

molecular target: CaHse1; assay: as above
Summary of the method: as §1

Binder | SPOT peptide array binding signal intensity
TPRLSLPRLPNKHHW | 73

molecular target: CaLsb1; assay: as above
Summary of the method: as §1

Binder | SPOT peptide array binding signal intensity
TPRLSLPRLPNKHHW | ≤ 0

molecular target: CaLsb4; assay: as above
Summary of the method: as §1

Binder | SPOT peptide array binding signal intensity
TPRLSLPRLPNKHHW | 70

molecular target: CaMyo5; assay: as above
Summary of the method: as §1

Binder | SPOT peptide array binding signal intensity
TPRLSLPRLPNKHHW | ≤ 0

molecular target: CaNbp2; assay: as above
Summary of the method: as §1

Binder | SPOT peptide array binding signal intensity
TPRLSLPRLPNKHHW | 116

molecular target: CaRvs167; assay: as above
Summary of the method: as §1

Binder | SPOT peptide array binding signal intensity
TPRLSLPRLPNKHHW | 2.83

molecular target: CaRvs167-3; assay: as above
Summary of the method: as §1

Binder | SPOT peptide array binding signal intensity
TPRLSLPRLPNKHHW | 4.75

molecular target: CaSho1; assay: as above
Summary of the method: as §1

Binder | SPOT peptide array binding signal intensity
TPRLSLPRLPNKHHW | 89

molecular target: CaSla1-D1-D2; assay: as above
Summary of the method: as §1

Binder | SPOT peptide array binding signal intensity
TPRLSLPRLPNKHHW | 256

molecular target: CaSla1-D3; assay: as above
Summary of the method: as §1

Binder | SPOT peptide array binding signal intensity
TPRLSLPRLPNKHHW | 1.5

molecular target: ScAbp1; assay: as above
Summary of the method: as §1

Binder | SPOT peptide array binding signal intensity
TPRLSLPRLPNKHHW | 0.5

molecular target: ScBbc1; assay: as above
Summary of the method: as §1

Binder | SPOT peptide array binding signal intensity
TPRLSLPRLPNKHHW | ≤ 0

molecular target: ScBem1-D1; assay: as above
Summary of the method: as §1

Binder | SPOT peptide array binding signal intensity
TPRLSLPRLPNKHHW | 2

molecular target: ScBzz1-D1; assay: as above
Summary of the method: as §1

Binder | SPOT peptide array binding signal intensity
TPRLSLPRLPNKHHW | ≤ 0

molecular target: ScBzz1-D2; assay: as above
Summary of the method: as §1

Binder | SPOT peptide array binding signal intensity
TPRLSLPRLPNKHHW | 16.5

molecular target: ScCyk3; assay: as above
Summary of the method: as §1

Binder | SPOT peptide array binding signal intensity
TPRLSLPRLPNKHHW | 6

molecular target: ScFus1; assay: as above
Summary of the method: as §1

Binder | SPOT peptide array binding signal intensity
TPRLSLPRLPNKHHW | 0.5

molecular target: ScHof1; assay: as above
Summary of the method: as §1

Binder | SPOT peptide array binding signal intensity
TPRLSLPRLPNKHHW | 238

molecular target: ScHse1; assay: as above
Summary of the method: as §1

Binder | SPOT peptide array binding signal intensity
TPRLSLPRLPNKHHW | 216

molecular target: ScLsb1; assay: as above
Summary of the method: as §1

Binder | SPOT peptide array binding signal intensity
TPRLSLPRLPNKHHW | 8

molecular target: ScLsb2; assay: as above
Summary of the method: as §1

Binder | SPOT peptide array binding signal intensity
TPRLSLPRLPNKHHW | ≤ 0

molecular target: ScLsb3; assay: as above
Summary of the method: as §1

Binder | SPOT peptide array binding signal intensity
TPRLSLPRLPNKHHW | 1330

molecular target: ScLsb4; assay: as above
Summary of the method: as §1

Binder | SPOT peptide array binding signal intensity
TPRLSLPRLPNKHHW | 5

molecular target: ScMyo3; assay: as above
Summary of the method: as §1

Binder | SPOT peptide array binding signal intensity
TPRLSLPRLPNKHHW | ≤ 0

molecular target: ScMyo5; assay: as above
Summary of the method: as §1

Binder | SPOT peptide array binding signal intensity
TPRLSLPRLPNKHHW | ≤ 0

molecular target: ScNbp2; assay: as above
Summary of the method: as §1

Binder | SPOT peptide array binding signal intensity
TPRLSLPRLPNKHHW | 62

molecular target: ScPex13; assay: as above
Summary of the method: as §1

Binder | SPOT peptide array binding signal intensity
TPRLSLPRLPNKHHW | 224

molecular target: ScRvs167; assay: as above
Summary of the method: as §1

Binder | SPOT peptide array binding signal intensity
TPRLSLPRLPNKHHW | 3.33

molecular target: ScSho1; assay: as above
Summary of the method: as §1

Binder | SPOT peptide array binding signal intensity
TPRLSLPRLPNKHHW | 764

molecular target: ScSla1-D1-D2; assay: as above
Summary of the method: as §1

Binder | SPOT peptide array binding signal intensity
TPRLSLPRLPNKHHW | 13.5

molecular target: ScSla1-D3; assay: as above
Summary of the method: as §1

Binder | SPOT peptide array binding signal intensity
TPRLSLPRLPNKHHW | 1.75

molecular target: SpAbp1-D1; assay: as above
Summary of the method: as §1

Binder | SPOT peptide array binding signal intensity
TPRLSLPRLPNKHHW | 386

molecular target: SpBbc1; assay: as above
Summary of the method: as §1

Binder | SPOT peptide array binding signal intensity
TPRLSLPRLPNKHHW | ≤ 0

molecular target: SpBzz1-D1; assay: as above
Summary of the method: as §1

Binder | SPOT peptide array binding signal intensity
TPRLSLPRLPNKHHW | 403

molecular target: SpBzz1-D2; assay: as above
Summary of the method: as §1

Binder | SPOT peptide array binding signal intensity
TPRLSLPRLPNKHHW | 0.75

molecular target: SpCyk3; assay: as above
Summary of the method: as §1

Binder | SPOT peptide array binding signal intensity
TPRLSLPRLPNKHHW | 2

molecular target: SpHof1; assay: as above
Summary of the method: as §1

Binder | SPOT peptide array binding signal intensity
TPRLSLPRLPNKHHW | 35

molecular target: SpHof1-2; assay: as above
Summary of the method: as §1

Binder | SPOT peptide array binding signal intensity
TPRLSLPRLPNKHHW | 293

molecular target: SpHof1-3; assay: as above
Summary of the method: as §1

Binder | SPOT peptide array binding signal intensity
TPRLSLPRLPNKHHW | 136

molecular target: SpHse1; assay: as above
Summary of the method: as §1

Binder | SPOT peptide array binding signal intensity
TPRLSLPRLPNKHHW | 416

molecular target: SpLsb1; assay: as above
Summary of the method: as §1

Binder | SPOT peptide array binding signal intensity
TPRLSLPRLPNKHHW | ≤ 0

molecular target: SpLsb4; assay: as above
Summary of the method: as §1

Binder | SPOT peptide array binding signal intensity
TPRLSLPRLPNKHHW | 357

molecular target: SpMyo1; assay: as above
Summary of the method: as §1

Binder | SPOT peptide array binding signal intensity
TPRLSLPRLPNKHHW | 5.5

molecular target: SpNbp2; assay: as above
Summary of the method: as §1

Binder | SPOT peptide array binding signal intensity
TPRLSLPRLPNKHHW | 61

molecular target: SpPex13; assay: as above
Summary of the method: as §1

Binder | SPOT peptide array binding signal intensity
TPRLSLPRLPNKHHW | 5

molecular target: SpRvs167; assay: as above
Summary of the method: as §1

Binder | SPOT peptide array binding signal intensity
TPRLSLPRLPNKHHW | 302

molecular target: SpSla1-D1-D2; assay: as above
Summary of the method: as §1

Binder | SPOT peptide array binding signal intensity
TPRLSLPRLPNKHHW | 7

molecular target: SpSla1-D3; assay: as above
Summary of the method: as §1

Binder | SPOT peptide array binding signal intensity
TPRLSLPRLPNKHHW | ≤ 0
